Experimental data taken from PubChem BioAssay (NCATS).
Records with an inconclusive call do not appear. Activity calls are given as the source filed them. Unless noted, calls follow the shape of the dose curve; as a rule, active = well fitted curve in the direction sought with a large enough effect; inconclusive = small, poorly fitted or top-dose-only effect, or another doubt; inactive = no such curve, though single readings can be large; an effect the other way counts as inactive or inconclusive.

Columns and labels:
[1] = Primary qHTS for small molecule stabilizers of the endoplasmic reticulum resident proteome: Secreted ER Calcium Modulated Protein (SERCaMP) assay (AID 1508630); conditions: SH-SY5Y GLuc-SERCaMP (Gaussia luciferase released on ER calcium loss) secretion, thapsigargin, luminescence; series mostly up to 38.4 µM
How it was run: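 GLuc-SERCaMP-expressing SH-SY5Y cells, pretreated 16 h with compound, are challenged with thapsigargin to empty ER calcium stores; after 4 h, coelenterazine is added directly to the medium and luminescence is imaged.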

[2] = A High-Content qHTS Against Drug Library for the Identification of Small Molecules that Inhibit DYT1 Early Onset Primary Dystonia-Associated Cell Pathology (AID 1645839; calls by dose curve); conditions: HEK293 Flp-In EGFP-delE TorsinA, punctate imaging, 48 h; series mostly up to 46.1 µM
How it was run: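 In this high-content image screen, delE TorsinA mislocalization in inducible Flp-In 293 cells is scored as %pathology, with cell count serving as the counterscreen. Compound exposure lasts 48 h under tetracycline induction in reduced-serum medium.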

[3] = molecular target: Cytochrome P450 2D6 (Homo sapiens) (UniProt P10635); experiment: Cytochrome P450 family 2 subfamily D member 6 (CYP2D6) small molecule antagonists: luciferase biochemical (cell-free) qHTS assay (AID 1645840; active = well fitted curve in the direction sought with a large enough effect in the repeat runs; an effect the other way counts as inactive or inconclusive; also: nearly all actives have a fitted effect of over 55% in size); conditions: P450-Glo CYP2D6 enzyme, luciferin luminescence, 1 h; series mostly up to 57.4 µM
How it was run: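 P450-Glo luminescent screen: recombinant CYP2D6 enzyme–proluciferin substrate mix preincubated with compound 10 min at room temperature, then NADPH regeneration added for 1 h at room temperature. Detection reagent added for 20 min; luciferin light read as relative luminescence units.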

[4] = molecular target: Cytochrome P450 2C9 (Homo sapiens) (UniProt P11712); experiment: Cytochrome P450 family 2 subfamily C member 9 (CYP2C9) small molecule antagonists: luciferase biochemical (cell-free) qHTS assay (AID 1645842; active = well fitted curve in the direction sought with a large enough effect in the repeat runs; an effect the other way counts as inactive or inconclusive; also: nearly all actives have a fitted effect of over 55% in size); conditions: P450-Glo CYP2C9 enzyme assay, luciferin luminescence; series mostly up to 57.4 µM
How it was run: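 Luminescence, after 20 min with luciferin detection reagent, reflected CYP2C9 turnover during a 1 h NADPH-driven reaction at 37C. Enzyme-substrate mix contained 0.4% bovine serum albumin and was preincubated with compound 10 min at room temperature.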

[5] = Primary qHTS for inhibitors of nuclear receptor binding SET domain protein 2 (NSD2) in an isogenic RCH-ACV NSD2 p.E1099K mutant (9B) (AID 1645876); conditions: RCH-ACV NSD2 E1099K (9B) viability, CellTiter-Glo, 72 h; series mostly up to 44.9 µM; also: nearly all actives have a fitted effect of over 70% in size
[6] = Primary qHTS for inhibitors of nuclear receptor binding SET domain protein 2 (NSD2) in an RCH-ACV wild type WT cells (2C) (AID 1645877); conditions: RCH-ACV (leukaemia line) NSD2 WT (2C) viability, CellTiter-Glo, 72 h; series mostly up to 44.9 µM; also: nearly all actives have a fitted effect of over 70% in size

Measured: Potency

Cytochrome P450 2C9 (Homo sapiens), sequence (P11712 whole entry, looked up): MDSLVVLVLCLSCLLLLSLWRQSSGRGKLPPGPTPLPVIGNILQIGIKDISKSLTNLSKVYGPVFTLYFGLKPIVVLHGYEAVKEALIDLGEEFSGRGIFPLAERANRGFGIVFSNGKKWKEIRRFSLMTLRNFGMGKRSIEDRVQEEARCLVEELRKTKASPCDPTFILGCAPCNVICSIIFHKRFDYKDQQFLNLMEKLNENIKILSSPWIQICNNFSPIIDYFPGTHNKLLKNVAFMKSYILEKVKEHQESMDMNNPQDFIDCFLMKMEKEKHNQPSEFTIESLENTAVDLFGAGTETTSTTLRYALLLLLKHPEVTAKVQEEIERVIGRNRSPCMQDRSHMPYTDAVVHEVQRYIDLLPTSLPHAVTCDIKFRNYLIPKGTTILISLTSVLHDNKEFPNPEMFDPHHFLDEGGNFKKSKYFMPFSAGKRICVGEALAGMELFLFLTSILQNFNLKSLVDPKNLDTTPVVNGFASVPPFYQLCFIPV
Cytochrome P450 2D6 (Homo sapiens), sequence (P10635 whole entry, looked up): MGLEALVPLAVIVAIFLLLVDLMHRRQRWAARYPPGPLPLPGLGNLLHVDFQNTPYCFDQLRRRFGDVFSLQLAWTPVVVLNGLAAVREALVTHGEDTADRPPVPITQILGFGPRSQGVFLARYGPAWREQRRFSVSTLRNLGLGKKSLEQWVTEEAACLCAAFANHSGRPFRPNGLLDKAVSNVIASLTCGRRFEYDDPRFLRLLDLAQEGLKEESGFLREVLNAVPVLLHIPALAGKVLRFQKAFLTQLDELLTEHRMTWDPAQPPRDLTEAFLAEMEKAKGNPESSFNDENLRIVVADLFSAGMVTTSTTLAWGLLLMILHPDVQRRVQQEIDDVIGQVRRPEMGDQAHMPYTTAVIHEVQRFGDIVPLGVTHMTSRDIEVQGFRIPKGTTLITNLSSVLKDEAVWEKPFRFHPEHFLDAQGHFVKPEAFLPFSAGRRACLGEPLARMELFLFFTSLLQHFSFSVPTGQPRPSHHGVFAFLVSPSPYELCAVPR

O=C(Oc1ccccc1)c1ccccc1O
inactive: all assays above

COc1cc2c(cc1OC)CN(C(=O)[C@H](C)N[C@@H](CCc1ccccc1)C(=O)O)[C@H](C(=O)O)C2
inactive: all assays above

COCCc1ccc(OCC2CO2)cc1 (stereo not drawn)
inactive: all assays above
